Compounds with a hit are over-represented: about 4.7% of the library has one in this group of screens.
D1 potentiator – human D1 dopamine receptor positive modulation; P21728; HEK293 TREx D1 cells, calcium flux, dopamine EC20 potentiation; potentiation, % at 10 µM; 0.036% of 360,000 active; in the data active means potentiation above about 30%
Target sequence (P21728 whole entry, looked up): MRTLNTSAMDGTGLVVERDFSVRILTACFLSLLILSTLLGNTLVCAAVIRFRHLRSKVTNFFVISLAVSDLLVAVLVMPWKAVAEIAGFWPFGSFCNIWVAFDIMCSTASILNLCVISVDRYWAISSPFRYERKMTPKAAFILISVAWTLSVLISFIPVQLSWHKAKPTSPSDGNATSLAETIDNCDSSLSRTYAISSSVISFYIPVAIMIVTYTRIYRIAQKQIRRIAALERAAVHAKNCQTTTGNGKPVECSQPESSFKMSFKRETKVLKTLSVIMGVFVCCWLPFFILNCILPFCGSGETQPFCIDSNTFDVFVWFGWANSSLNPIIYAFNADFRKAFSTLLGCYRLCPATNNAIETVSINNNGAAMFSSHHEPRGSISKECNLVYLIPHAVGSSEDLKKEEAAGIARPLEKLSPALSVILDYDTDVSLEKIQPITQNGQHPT
D1 agonist – agonists of human D1 dopamine receptor | P21728 | HEK293 T-REx D1 cells, calcium flux, agonist mode | activation, % at 2 µM | 1% of 360,000 active | AID 504660
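Agonism was scored from calcium flux recorded over 180 s (1 read/s) after pintool compound addition, following a 10-cycle baseline. Cells were inducible force-coupled HEK293 TREx D1, plated overnight at 30 C and loaded with no-wash calcium dye.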
TRHR agonist – activates the human TRH receptor | TRHR cells, calcium flux fluo-8, FDSS agonist mode | activation, % at 2 µM | 0.18% of 360,000 active | AID 493084
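TRHR-expressing cells, plated overnight in medium with 10% serum, were loaded with fluo-8 calcium dye at room temperature. After a 10 s baseline, library compound was pin-added and calcium release was recorded kinetically (ex 480/em 530) as agonist response.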
TRHR PAM – TRH receptor (human) allosteric enhancement | TRHR cells, fluo-8 calcium fluorescence, EC20 TRH enhancement | P34981 | 0.66% of 360,000 active | enhancement, % at 2 µM; in the data active means enhancement above about 30%
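Enhancer read-out: after compound pinning and an initial kinetic agonist-mode read, an EC20 of TRH (10 nM final) was injected and fluo-8 calcium signal (Ex 480/Em 530) followed at 1 s/cycle for 100 cycles in TRHR-expressing cells.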
D1 antag – human D1 dopamine receptor antagonism; P21728; HEK293 TREx D1 cells, calcium flux, dopamine EC80; stronger effect = lower value; activity change, negative = inhibition, % at 10 µM; 3.2% of 360,000 active; AID 504652; in the data active means activity change below about -30%
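Allosteric or orthosteric antagonism assessed as attenuation of the calcium response to EC80 dopamine, added 180 s after compound, in induced HEK293 Trex D1 cells loaded with no-wash calcium dye.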
Each line names hits and unclear results; the compound was inactive in the other large screens. Unless noted, no stated cut-off is given here; in the data, active means activation above about 30%; inactive means the rest.

CCC(=O)N1CC(=O)Nc2ccc(C)cc2C1c1ccc(F)cc1 (stereo unspecified)	none
O=C(/C=C/c1ccccc1)c1c(O)n(CCc2ccccc2)c(=O)[nH]c1=O	none
CC(C)CCn1c(N)c(C(=O)OCC2CCCO2)c2nc3ccccc3nc21 (stereo unspecified)	D1 antag -36.0
COc1cccc(CNCCc2ccc(F)cc2)c1	none
Cc1cc(-n2c(/C=C/c3ccc(Br)s3)nc3ccccc3c2=O)ccc1Br	none
CCOc1cccc(N2C(=O)/C(=C/c3ccco3)C(=O)NC2=S)c1	TRHR PAM 34.3
COc1ccc(-n2c(/C=C\c3ccccc3F)nc3ccccc3c2=O)cc1OC	none
Cc1cccc(N2C(=O)/C(=C/N3CCN(C(=O)c4ccco4)CC3)C(=O)NC2=S)c1	none
CCOC(=O)c1cc(CC)sc1/N=C/C1C(=O)NC(=S)NC1=O	TRHR PAM 33
Fc1ccc(CNCCc2ccccc2F)cc1	none
COc1ccc(OC)c(NC(=O)Cn2cc(C(=O)c3ccccc3F)c3ccccc32)c1	D1 antag -33
O=c1[nH]c(=S)n(-c2ccc(Cl)cc2)c(O)c1C=Nc1ccc(N2CCOCC2)cc1	D1 agonist 42, TRHR PAM 33
O=C1NC(=O)C(=Cc2ccc(Oc3ccc([N+](=O)[O-])cc3)cc2)C(=O)N1	D1 antag -36
C[N+]1(CC2COC(c3ccco3)O2)CCCCC1 (stereo unspecified)	D1 antag -33
c1ccc2c(c1)CSc1ccccc1C2C1=NCCN1 (stereo unspecified)	none
CCn1c(O)c(C=Nc2ccc(N3CCOCC3)cc2)c(=O)n(CC)c1=S	D1 agonist 99, TRHR agonist 32
Cc1nc2cc(C(F)(F)F)ccc2n1C1CCN(Cc2nnnn2CCc2ccccc2)CC1	none
Cc1ccc2c(c1)C1CN(C)CCC1N2C(=O)Nc1cccc(Cl)c1 (stereo unspecified)	D1 antag -96
COC(=O)C(Cc1ccc(N(CCCl)CCCl)cc1)N=Cc1ccccc1O (stereo unspecified)	D1 antag -40
O=S1(=O)N(Cc2ccccc2)CCCN1Cc1ccc(F)cc1Cl	D1 antag -44
COC(=O)[C@@]1(Cc2ccc(F)cc2)[C@H]2c3cc(C(=O)N(C)C)[nH]c3C[C@H]2CN1C(=O)c1ccccc1	D1 antag -32.7
COc1ccc2c3c([nH]c2c1)C(C)=NCC3	none
CCCCn1c(N)c(C(=O)OCC2CCCO2)c2nc3ccccc3nc21 (stereo unspecified)	none
Cc1ccc(-n2c(/C=C/c3ccc(Br)s3)nc3ccccc3c2=O)cc1	none
CCOC(=O)C1CCCN(c2ccc([N+](=O)[O-])c3nonc23)C1 (stereo unspecified)	D1 agonist 752.3, TRHR agonist 247.8, TRHR PAM 33.0
CN1C(=O)C(=Cc2ccc(OCC(=O)Nc3ccccc3)cc2)C(=O)N(C)C1=O	D1 antag -34
CN1C(=O)C(=Cc2ccc(N3CCCCC3)o2)C(=O)N(C)C1=S	D1 agonist 85.4
CN1CCN(c2ccc([N+](=O)[O-])cc2Cl)CC1	none
Cn1c(=O)n(C)c2cc(CNCCc3ccccc3F)ccc21	none
CCOc1cc(CNC(C)C(O)c2ccccc2)cc(Cl)c1OCC (stereo unspecified)	D1 agonist 39
Cc1ccc(Cn2nnnc2CN2CCC(n3nnc4cc(C)ccc43)CC2)cc1	none
CC1=NCCc2c1[nH]c1cc(O)ccc21	D1 agonist 405
Cc1ccc(-c2nc(N3CCOCC3)s[n+]2-c2ccccc2)cc1	TRHR PAM 31
Fc1ccc(CCNCc2ccc(Br)cc2)cc1	D1 agonist 33
CN(C)C1(CNC(=O)c2ccc(NS(=O)(=O)c3ccc(Cl)c(Cl)c3)cc2)CCCCC1	none
COC(=O)C(O)(c1ccc(NC(=O)NC2CCCCC2)cc1)C(F)(F)F (stereo unspecified)	none
Cc1ccccc1-n1c(/C=C/c2ccccc2F)nc2ccccc2c1=O	none
